{"source": "ChEMBL document CHEMBL5308504", "about": "“Tm Shift (DSF) assay results for EUbOPEN Chemogenomics Library” (2023)", "data": [{"biological_target": "Mitogen-activated protein kinase 1 (Homo sapiens) (UniProt P28482)", "sequence (P28482 whole entry)": "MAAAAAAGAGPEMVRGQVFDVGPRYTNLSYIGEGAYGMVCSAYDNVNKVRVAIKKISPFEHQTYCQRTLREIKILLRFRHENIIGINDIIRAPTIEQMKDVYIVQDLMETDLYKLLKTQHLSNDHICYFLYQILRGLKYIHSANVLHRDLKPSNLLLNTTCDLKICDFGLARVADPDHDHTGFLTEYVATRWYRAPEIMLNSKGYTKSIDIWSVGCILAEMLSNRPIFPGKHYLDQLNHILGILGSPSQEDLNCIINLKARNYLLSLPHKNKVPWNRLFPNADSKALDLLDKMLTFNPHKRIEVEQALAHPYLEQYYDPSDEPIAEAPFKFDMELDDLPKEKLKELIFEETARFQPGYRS", "conditions": "Compound concentration 20.0 uM, Protein concentration 2.0 uM, Result type QC Liability", "units": {"ΔTm": "°C"}, "values": [{"smiles": "O=C1CN(c2ccccc2F)C(NCCN2CCOCC2)=C1c1nc2cc(Br)ccc2c(=O)[nH]1", "ΔTm": 0.23}, {"smiles": "CCN(CC)C/C=C/C(=O)Nc1cc2c(Nc3ccc(F)c(Cl)c3)ncnc2cc1OCC1CC1", "ΔTm": -0.24}, {"smiles": "Cn1cc(Nc2nccc(N3CC4CCC(C3)N4C(=O)[C@@H]3CC3(F)F)n2)cn1", "ΔTm": 0.56}, {"smiles": "O=C(Cc1ccccc1[N+](=O)[O-])Nc1ccc(-c2ccc(C(O)(C(F)(F)F)C(F)(F)F)cc2F)cc1", "ΔTm": -0.87}, {"smiles": "N=C(N)NCCC[C@H](NC(=O)CC1(CC(=O)N2CCN(C(c3ccccc3)c3ccccc3)CC2)CCCC1)C(=O)NCc1ccccc1", "ΔTm": -0.93}, {"smiles": "COC(=O)c1sccc1S(=O)(=O)Nc1ccc(Nc2ccccc2)cc1OC", "ΔTm": -2.78}, {"smiles": "O=C(O)CCC/C=C\\C[C@@H]1[C@@H](/C=C/[C@@H](O)COc2cccc(C(F)(F)F)c2)[C@H](O)C[C@@H]1O", "ΔTm": -0.39}, {"smiles": "CC(C)(O)CNC(=O)N1C(=O)N(c2cccc(C(F)(F)F)c2)C2=C(C(=O)CC2)[C@@H]1c1ccc(C#N)cc1", "ΔTm": 0.17}, {"smiles": "O=C(Nc1snnc1C(=O)Nc1ccc(N2CCCC2)cc1)c1cncc(C(F)(F)F)c1", "ΔTm": 0.03}, {"smiles": "CCc1c(-c2ccc3[nH]ncc3c2)cnc(N)c1-c1ccc(O)cc1", "ΔTm": 0.44}, {"smiles": "COc1cc(-c2cc3ncccc3c(O[C@@H](C)[C@H]3CNC(=O)C3)n2)cc(OC)c1OC", "ΔTm": 0.06}, {"smiles": "Cc1cccc(-c2nn3c(c2-c2ccnc4ccc(C(N)=O)cc24)CCC3)n1", "ΔTm": 0.51}, {"smiles": "Cc1[nH]nc(C(F)(F)F)c1Cc1sc2c(c1C(=O)N1C[C@](C)(O)CO1)c(=O)n(C)c(=O)n2C(C)C", "ΔTm": 0.23}, {"smiles": "O=C(NCCN1CCOCC1)c1ccc2nn(CCOc3ccc(Cl)cc3)cc2c1", "ΔTm": 0.56}, {"smiles": "COc1c(NC(=O)c2cc3cccc(Oc4ccnc(C(=O)N5CCN(C)CC5)c4)c3n2C)cc(C(C)(C)C)cc1NS(C)(=O)=O", "ΔTm": 0.86}, {"smiles": "CC(C)N(C(=O)C1CCOCC1)c1cc(F)c(Oc2ncc(Cn3nccn3)cc2C(F)(F)F)cc1C(=O)O", "ΔTm": -0.07}, {"smiles": "Cc1cc(NC(=O)c2cccc(NC(=O)/C=C/CN(C)C)c2)ccc1Nc1nccc(-c2cccnc2)n1", "ΔTm": 1.52}, {"smiles": "CN1CC(=O)N(C)c2cnc(Nc3ccc(NC(=O)Nc4cccc(C(=O)O)c4)cc3)nc21", "ΔTm": 0.43}, {"smiles": "N[C@@H]1CCCN(c2c(/C=C3\\SC(=O)NC3=O)cccc2-c2ccccc2)C1", "ΔTm": 0.64}, {"smiles": "CCCCCCCC/C=C\\CCCCCCCC(=O)NCCO", "ΔTm": -1.79}, {"smiles": "CNC(=O)c1cccc(-c2ccc3c(N4CCOC[C@@H]4C)nc(N4CCOC[C@@H]4C)nc3n2)c1", "ΔTm": 0}, {"smiles": "Cc1cc(C2CCCNC2)ccc1Nc1ncc(Br)c(NCc2cccc3c2C(C)(C)C(=O)N3)n1", "note": "(centres undefined)", "ΔTm": 2.1}, {"smiles": "CCC(=O)N[C@H]1CC[C@@H](C(=O)N(C)c2ccc(-c3nc4ccccc4o3)cc2)C1", "ΔTm": 0.13}, {"smiles": "Cc1nn(-c2nc3ccc(Cl)c(Cl)c3[nH]2)c(O)c1C1OC(=O)c2ccccc21", "note": "(centres undefined)", "ΔTm": 0.2}, {"smiles": "CC(C)(C)NC(=O)c1cncn1C1CCN(c2ccc(-c3nnc(C(F)(F)F)o3)cn2)CC1", "ΔTm": 0.18}, {"smiles": "CN[C@@H](C)C(=O)N[C@H](C(=O)N1CCC[C@H]1C(=O)N[C@@H]1CCCc2ccccc21)C1CCCCC1", "ΔTm": 0.48}, {"smiles": "CC1(C)C[C@@H]1C(=O)N/C(=C\\CCCCSC[C@H](N)C(=O)O)C(=O)O", "ΔTm": -0.39}, {"smiles": "CNc1nc(-c2ccc3c(N)n[nH]c3c2)cc(N2C[C@@H](C(=O)NC3CCCCC3)CC[C@H]2C)n1", "ΔTm": 0.38}, {"smiles": "CCNC1=N[C@@H]2[C@@H](O)[C@H](O)[C@@H](CO)O[C@@H]2S1", "ΔTm": 0.28}, {"smiles": "CCOc1ccc(S(=O)(=O)Nc2ccc(Cl)cc2C#Cc2cnc(C(=O)O)cc2OC)c2ncccc12", "ΔTm": -0.06}, {"smiles": "CN(C)[C@H]1CC[C@H](Nc2ncc3ncnc(Nc4ccc(F)c(Cl)c4)c3n2)CC1", "ΔTm": 0.51}, {"smiles": "COc1ncc(-c2cc(-c3ncc(CN4C[C@@H](C)O[C@@H](C)C4)o3)c3cn[nH]c3c2)cc1NS(C)(=O)=O", "ΔTm": 0.18}, {"smiles": "COc1ccccc1Nc1nc(-c2nn(Cc3c(F)cc(OCCCO)cc3F)c3ccccc23)ncc1OC", "ΔTm": 0.16}, {"smiles": "CCOC(=O)N1CCC(CN(Cc2ccc(Cl)cc2)Cc2ccc([N+](=O)[O-])s2)C1", "note": "(centres undefined)", "ΔTm": 0.21}, {"smiles": "COc1ccc(CSc2nnc(-c3ccc4ncsc4c3)o2)cc1C(F)(F)F", "ΔTm": -8.68}, {"smiles": "O=C(Nc1ccc(C(O)(C(F)(F)F)C(F)(F)F)cc1)c1ccc(C(F)(F)F)cc1", "ΔTm": 0.19}, {"smiles": "COc1cc(-c2cncc(-c3ccc(N4CCN(C(C)C)CC4)cc3)c2C)cc(F)c1C(=O)N1CCCC1", "ΔTm": 0.53}, {"smiles": "CN1CCN(C(=O)c2ccc3cc2OCCOCCNc2ccn4ncc-3c4n2)CC1", "ΔTm": 0.5}, {"smiles": "CC(C)Nc1ncnc2cc(OCc3cccc([S@@](C)(=N)=O)c3)c(Br)cc12", "ΔTm": -0.37}]}]}
